Measured values from PMC7862700, “An all-to-all approach to the identification of sequence-specific readers for epigenetic DNA modifications on cytosine”.

What was measured:
Assay in all cases: DAPPL (digital affinity profiling via proximity ligation, sequencing); 10 mM Tris-HCl pH 7.5, 50 mM NaCl, 1 mM DTT, 4% glycerol, room temperature, 30 min; GST-TFs on glutathione beads, 16-mer random dsDNA library, 0.1% formaldehyde crosslink after washing; high values mean tight binding
Conditions in all cases: protein: recombinant; tags: N-terminal GST; dsDNA, one strand shown
FLI1 = target: T1, FLI1 (Homo sapiens, UniProt Q01543 1-452)
T1 sequence: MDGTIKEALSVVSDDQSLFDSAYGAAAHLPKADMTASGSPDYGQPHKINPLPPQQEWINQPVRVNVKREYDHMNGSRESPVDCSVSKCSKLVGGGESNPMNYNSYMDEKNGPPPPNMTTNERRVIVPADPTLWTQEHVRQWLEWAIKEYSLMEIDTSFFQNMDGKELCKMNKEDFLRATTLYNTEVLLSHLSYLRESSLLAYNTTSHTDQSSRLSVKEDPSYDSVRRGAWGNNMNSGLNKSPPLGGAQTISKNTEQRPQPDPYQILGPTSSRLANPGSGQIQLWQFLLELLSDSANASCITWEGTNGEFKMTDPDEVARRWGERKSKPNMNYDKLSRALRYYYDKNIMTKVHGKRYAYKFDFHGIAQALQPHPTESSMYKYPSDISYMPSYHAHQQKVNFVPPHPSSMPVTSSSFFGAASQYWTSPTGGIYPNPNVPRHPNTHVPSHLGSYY
How it was run: (§1)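 Binding signal is given per hexamer as its read frequency for a factor divided by its frequency in the tag-only sample. GST-fused human transcription factors were expressed in yeast, captured on glutathione beads, barcoded with DNA and pooled with that sample, then incubated with 200 nmole of a 16-mer random double-stranded DNA library in Tris/NaCl/DTT/glycerol buffer for 30 min at room temperature. The pools were then washed, crosslinked, proximity-ligated, amplified by PCR and sequenced on an Illumina NextSeq500.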

ELK1 = target: T2, ELK1 (Homo sapiens, UniProt P19419 1-428)
T2 sequence: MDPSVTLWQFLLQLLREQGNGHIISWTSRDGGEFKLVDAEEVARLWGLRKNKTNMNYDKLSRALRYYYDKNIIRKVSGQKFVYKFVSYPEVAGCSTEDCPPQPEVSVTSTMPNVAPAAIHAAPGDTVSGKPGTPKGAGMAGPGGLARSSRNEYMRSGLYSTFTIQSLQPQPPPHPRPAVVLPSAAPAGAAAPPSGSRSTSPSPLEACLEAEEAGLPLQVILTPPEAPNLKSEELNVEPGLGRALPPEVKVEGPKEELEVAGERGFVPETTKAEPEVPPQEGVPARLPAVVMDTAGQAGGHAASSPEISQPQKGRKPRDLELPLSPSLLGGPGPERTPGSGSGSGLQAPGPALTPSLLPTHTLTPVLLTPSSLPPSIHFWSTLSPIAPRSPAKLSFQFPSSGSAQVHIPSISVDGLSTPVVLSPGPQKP
How it was run: as §1

ELF1 = ELF1 (Homo sapiens, UniProt P32519 1-619)
Chain of ELF1 (P32519 whole entry): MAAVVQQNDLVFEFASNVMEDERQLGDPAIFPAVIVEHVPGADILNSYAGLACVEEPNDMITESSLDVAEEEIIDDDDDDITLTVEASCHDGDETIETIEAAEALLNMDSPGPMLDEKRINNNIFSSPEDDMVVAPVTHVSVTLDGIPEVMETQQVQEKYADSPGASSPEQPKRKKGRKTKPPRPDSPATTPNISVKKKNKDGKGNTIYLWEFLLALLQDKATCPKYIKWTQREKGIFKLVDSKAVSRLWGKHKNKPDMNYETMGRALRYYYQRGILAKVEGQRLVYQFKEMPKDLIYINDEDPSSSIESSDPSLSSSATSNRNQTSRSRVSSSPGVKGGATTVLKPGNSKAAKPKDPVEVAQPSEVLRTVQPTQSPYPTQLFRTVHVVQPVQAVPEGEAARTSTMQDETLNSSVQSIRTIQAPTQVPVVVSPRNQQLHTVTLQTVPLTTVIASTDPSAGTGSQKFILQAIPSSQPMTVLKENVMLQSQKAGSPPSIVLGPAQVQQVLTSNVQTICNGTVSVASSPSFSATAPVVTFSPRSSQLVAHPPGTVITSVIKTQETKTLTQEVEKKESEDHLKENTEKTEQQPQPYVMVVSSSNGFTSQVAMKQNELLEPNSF
How it was run: as §1

EHF = target: T3, EHF (Homo sapiens, UniProt Q9NZC4 1-300)
T3 sequence: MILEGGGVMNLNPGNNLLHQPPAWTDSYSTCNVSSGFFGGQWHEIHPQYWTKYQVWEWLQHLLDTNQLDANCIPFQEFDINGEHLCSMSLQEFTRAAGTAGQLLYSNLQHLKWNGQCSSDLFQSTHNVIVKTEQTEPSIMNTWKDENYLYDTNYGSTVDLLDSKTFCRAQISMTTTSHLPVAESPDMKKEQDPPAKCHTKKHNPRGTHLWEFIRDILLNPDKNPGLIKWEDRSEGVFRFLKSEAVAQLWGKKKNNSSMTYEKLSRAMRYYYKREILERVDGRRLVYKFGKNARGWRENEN
How it was run: as §1

SPIB = SPIB (Homo sapiens, UniProt Q01892 1-262)
Chain of SPIB (Q01892 whole entry): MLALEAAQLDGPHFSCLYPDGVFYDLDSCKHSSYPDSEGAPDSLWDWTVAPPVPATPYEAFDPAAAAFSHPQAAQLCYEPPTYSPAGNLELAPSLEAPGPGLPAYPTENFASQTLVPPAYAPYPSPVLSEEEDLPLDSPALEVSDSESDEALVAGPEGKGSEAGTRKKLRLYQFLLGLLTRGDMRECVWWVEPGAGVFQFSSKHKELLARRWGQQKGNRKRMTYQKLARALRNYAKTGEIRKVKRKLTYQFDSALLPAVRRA
How it was run: as §1

ELK3 = target: T4, ELK3 (Homo sapiens, UniProt P41970 1-407)
T4 sequence: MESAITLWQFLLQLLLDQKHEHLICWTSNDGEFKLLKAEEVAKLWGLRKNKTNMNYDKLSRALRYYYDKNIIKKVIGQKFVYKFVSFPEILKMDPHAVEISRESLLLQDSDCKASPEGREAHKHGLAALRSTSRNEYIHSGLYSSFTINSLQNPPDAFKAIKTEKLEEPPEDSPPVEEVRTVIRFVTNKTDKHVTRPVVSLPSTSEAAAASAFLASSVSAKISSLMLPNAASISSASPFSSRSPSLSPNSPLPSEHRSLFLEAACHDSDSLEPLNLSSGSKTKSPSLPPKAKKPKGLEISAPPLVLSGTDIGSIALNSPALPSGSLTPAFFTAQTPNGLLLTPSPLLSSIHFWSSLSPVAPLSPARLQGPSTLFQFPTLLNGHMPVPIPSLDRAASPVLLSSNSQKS
How it was run: as §1

FEV = target: T5, FEV (Homo sapiens, UniProt Q99581 1-238)
T5 sequence: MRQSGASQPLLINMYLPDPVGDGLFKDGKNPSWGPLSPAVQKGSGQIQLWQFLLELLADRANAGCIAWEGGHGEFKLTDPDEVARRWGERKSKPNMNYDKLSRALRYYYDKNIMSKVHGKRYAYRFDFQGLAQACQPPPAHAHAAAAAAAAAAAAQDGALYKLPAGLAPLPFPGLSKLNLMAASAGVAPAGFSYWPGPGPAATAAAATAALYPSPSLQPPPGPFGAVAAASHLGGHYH
How it was run: as §1

ETV5 = ETV5 (Homo sapiens, UniProt P41161 1-510)
Chain of ETV5 (P41161 whole entry): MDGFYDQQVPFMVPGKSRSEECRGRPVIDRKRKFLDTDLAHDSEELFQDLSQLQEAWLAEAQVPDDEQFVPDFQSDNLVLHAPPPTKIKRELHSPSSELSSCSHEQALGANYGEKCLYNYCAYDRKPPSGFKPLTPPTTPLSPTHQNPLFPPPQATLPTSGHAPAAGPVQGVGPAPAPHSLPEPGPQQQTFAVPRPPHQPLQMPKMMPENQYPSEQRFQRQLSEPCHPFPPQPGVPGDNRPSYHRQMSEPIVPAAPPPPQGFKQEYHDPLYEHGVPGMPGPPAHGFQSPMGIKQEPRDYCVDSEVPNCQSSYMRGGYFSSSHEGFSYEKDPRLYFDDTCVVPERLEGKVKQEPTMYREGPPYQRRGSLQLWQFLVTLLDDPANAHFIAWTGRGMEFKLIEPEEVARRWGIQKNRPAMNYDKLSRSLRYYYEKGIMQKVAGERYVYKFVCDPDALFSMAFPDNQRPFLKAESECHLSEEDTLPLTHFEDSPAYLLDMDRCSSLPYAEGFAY
How it was run: as §1

SPIC = target: T6, SPIC (Homo sapiens, UniProt Q8N5J4 1-248)
T6 sequence: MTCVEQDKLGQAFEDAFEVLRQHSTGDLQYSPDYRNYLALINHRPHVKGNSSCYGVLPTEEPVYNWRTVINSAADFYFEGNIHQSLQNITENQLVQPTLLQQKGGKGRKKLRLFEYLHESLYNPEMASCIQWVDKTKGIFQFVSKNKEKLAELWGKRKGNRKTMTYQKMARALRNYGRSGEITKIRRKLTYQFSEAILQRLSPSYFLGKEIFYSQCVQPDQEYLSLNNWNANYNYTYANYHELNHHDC
How it was run: as §1

ELF4 = ELF4 (Homo sapiens, UniProt Q99607 1-663)
Chain of ELF4 (Q99607 whole entry): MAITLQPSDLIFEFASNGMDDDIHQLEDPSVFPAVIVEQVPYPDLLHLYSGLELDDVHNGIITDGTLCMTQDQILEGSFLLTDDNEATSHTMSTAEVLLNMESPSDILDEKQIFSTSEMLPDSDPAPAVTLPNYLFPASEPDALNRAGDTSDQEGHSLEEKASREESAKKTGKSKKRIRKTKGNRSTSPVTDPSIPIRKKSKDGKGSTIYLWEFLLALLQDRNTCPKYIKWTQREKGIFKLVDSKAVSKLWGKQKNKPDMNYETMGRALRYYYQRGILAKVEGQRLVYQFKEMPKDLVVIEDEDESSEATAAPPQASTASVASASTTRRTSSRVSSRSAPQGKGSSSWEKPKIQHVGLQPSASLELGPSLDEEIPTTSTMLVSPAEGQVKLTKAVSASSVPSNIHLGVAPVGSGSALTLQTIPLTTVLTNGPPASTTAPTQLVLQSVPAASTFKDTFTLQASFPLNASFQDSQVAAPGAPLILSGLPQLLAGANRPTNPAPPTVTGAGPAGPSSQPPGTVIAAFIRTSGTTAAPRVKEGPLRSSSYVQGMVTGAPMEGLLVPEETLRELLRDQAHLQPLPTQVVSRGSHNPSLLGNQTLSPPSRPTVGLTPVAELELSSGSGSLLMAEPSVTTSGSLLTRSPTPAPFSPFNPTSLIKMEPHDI
How it was run: as §1

ETV1 = ETV1 (Homo sapiens, UniProt P50549 1-477)
Chain of ETV1 (P50549 whole entry): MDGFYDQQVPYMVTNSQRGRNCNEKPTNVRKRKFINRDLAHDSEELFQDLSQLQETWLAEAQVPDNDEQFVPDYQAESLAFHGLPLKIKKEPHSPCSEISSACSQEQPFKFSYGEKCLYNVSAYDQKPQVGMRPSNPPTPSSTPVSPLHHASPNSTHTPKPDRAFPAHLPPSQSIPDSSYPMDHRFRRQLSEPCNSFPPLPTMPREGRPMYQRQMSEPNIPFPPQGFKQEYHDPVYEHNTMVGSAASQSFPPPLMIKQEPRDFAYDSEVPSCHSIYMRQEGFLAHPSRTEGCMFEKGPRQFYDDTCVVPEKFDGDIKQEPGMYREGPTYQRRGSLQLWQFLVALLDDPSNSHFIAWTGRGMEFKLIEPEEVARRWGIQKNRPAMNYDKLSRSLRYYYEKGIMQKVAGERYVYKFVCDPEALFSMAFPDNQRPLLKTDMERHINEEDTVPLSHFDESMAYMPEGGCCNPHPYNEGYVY
How it was run: as §1

ERF = target: T7, ERF (Homo sapiens, UniProt P50548 1-548)
T7 sequence: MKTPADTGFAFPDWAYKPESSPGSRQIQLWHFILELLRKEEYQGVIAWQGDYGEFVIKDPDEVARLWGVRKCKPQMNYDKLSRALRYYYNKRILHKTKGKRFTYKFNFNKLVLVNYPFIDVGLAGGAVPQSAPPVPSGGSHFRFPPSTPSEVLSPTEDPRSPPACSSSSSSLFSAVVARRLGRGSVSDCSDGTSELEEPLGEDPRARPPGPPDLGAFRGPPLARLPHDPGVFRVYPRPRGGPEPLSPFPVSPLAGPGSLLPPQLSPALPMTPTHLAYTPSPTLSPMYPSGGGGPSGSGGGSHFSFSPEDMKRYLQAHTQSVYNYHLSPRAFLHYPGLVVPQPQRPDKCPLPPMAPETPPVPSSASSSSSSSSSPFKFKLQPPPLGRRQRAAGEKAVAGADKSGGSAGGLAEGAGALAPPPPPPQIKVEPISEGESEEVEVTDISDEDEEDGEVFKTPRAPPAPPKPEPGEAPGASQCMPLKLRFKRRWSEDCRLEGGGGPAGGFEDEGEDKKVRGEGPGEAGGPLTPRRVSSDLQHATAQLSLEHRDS
How it was run: as §1

ETV3L = target: T8, ETV3L (Homo sapiens, UniProt Q6ZN32 1-361)
T8 sequence: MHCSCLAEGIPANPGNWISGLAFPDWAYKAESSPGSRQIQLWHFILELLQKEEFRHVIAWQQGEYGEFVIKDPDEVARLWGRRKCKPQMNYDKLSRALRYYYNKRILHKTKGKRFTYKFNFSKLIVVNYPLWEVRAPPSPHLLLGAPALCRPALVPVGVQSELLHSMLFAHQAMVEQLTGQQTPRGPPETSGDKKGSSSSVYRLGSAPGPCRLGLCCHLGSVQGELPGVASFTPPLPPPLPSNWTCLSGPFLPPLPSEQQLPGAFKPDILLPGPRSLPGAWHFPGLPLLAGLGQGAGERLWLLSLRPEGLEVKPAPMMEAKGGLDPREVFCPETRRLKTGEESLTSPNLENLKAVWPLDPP
How it was run: as §1

ETS2 = target: T9, ETS2 (Homo sapiens, UniProt P15036 1-469)
T9 sequence: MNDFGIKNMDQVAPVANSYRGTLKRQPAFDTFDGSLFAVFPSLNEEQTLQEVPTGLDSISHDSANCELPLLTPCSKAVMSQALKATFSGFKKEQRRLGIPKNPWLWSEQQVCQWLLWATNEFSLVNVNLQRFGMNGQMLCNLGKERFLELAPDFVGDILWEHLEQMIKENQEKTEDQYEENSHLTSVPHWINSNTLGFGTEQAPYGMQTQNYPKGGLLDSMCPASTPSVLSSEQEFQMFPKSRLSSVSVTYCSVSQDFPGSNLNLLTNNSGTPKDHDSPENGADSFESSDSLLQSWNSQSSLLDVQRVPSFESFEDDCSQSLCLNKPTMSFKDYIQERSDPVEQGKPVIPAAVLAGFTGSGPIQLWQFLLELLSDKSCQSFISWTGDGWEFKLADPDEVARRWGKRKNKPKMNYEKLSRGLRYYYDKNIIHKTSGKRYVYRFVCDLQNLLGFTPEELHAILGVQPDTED
How it was run: as §1

ELF5 = target: T10, ELF5 (Homo sapiens, UniProt Q9UKW6-2 1-255)
T10 sequence: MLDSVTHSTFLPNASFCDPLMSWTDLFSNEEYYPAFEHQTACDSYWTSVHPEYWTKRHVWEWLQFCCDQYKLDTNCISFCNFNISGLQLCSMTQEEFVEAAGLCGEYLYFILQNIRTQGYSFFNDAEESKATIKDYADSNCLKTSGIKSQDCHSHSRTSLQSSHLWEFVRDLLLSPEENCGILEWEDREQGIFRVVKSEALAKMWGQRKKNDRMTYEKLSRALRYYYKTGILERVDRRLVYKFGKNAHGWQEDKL
How it was run: as §1

ETV3 = target: T11, ETV3 (Homo sapiens, UniProt P41162-2 1-143)
T11 sequence: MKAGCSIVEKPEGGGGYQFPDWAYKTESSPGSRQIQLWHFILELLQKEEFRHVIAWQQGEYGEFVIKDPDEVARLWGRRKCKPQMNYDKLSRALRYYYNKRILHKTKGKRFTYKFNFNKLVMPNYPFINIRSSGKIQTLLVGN
How it was run: as §1

ETV6 = ETV6 (Homo sapiens, UniProt P41212 1-452)
Chain of ETV6 (P41212 whole entry): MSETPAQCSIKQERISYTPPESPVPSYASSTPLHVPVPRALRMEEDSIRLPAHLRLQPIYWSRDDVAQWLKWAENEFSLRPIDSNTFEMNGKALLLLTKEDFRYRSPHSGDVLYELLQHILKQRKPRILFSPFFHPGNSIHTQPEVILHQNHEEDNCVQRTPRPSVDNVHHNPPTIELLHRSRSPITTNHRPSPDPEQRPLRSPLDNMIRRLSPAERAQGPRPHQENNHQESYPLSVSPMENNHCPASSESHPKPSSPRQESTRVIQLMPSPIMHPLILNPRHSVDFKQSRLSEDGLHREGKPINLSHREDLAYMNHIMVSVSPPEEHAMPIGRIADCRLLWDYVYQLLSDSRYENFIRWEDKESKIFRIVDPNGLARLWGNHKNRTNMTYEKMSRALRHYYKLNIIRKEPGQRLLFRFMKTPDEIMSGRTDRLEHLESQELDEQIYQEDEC
How it was run: as §1

**Q.** For ACCACA, which binding signal (FLI1) is on record?
**A.** 1.05 fold enrichment (6-mer frequency, TF over GST control)

**Q.** What about the binding signal (ELK1) of the same sequence?
**A.** 1.1 fold enrichment (6-mer frequency, TF over GST control)

**Q.** What about the binding signal (ELF1) of the same sequence?
**A.** 1.08 fold enrichment (6-mer frequency, TF over GST control)

**Q.** What about the binding signal (EHF) of the same sequence?
**A.** 1.11 fold enrichment (6-mer frequency, TF over GST control)

**Q.** And the binding signal (SPIB)?
**A.** 1.04 fold enrichment (6-mer frequency, TF over GST control)

**Q.** What about the binding signal (ELK3) of the same sequence?
**A.** 1.14 fold enrichment (6-mer frequency, TF over GST control)

**Q.** What about the binding signal (FEV) of the same sequence?
**A.** 1.05 fold enrichment (6-mer frequency, TF over GST control)

**Q.** And the binding signal (ETV5)?
**A.** 1.03 fold enrichment (6-mer frequency, TF over GST control)

**Q.** And the binding signal (SPIC)?
**A.** 1.1 fold enrichment (6-mer frequency, TF over GST control)

**Q.** And the binding signal (ELF4)?
**A.** 1.11 fold enrichment (6-mer frequency, TF over GST control)

**Q.** What about the binding signal (ETV1) of the same sequence?
**A.** 1.09 fold enrichment (6-mer frequency, TF over GST control)

**Q.** And the binding signal (ERF)?
**A.** 1.05 fold enrichment (6-mer frequency, TF over GST control)

**Q.** And the binding signal (ETV3L)?
**A.** 1.16 fold enrichment (6-mer frequency, TF over GST control)

**Q.** What about the binding signal (ETS2) of the same sequence?
**A.** 1.06 fold enrichment (6-mer frequency, TF over GST control)

**Q.** What about the binding signal (ELF5) of the same sequence?
**A.** 1.09 fold enrichment (6-mer frequency, TF over GST control)

**Q.** And the binding signal (ETV3)?
**A.** 1.02 fold enrichment (6-mer frequency, TF over GST control)

**Q.** And the binding signal (ETV6)?
**A.** 1.08 fold enrichment (6-mer frequency, TF over GST control)
